Test results as given in PubChem BioAssay (Tox21).
Unmarked numbers belong to inactive results. Results filed as inconclusive are left out. A call without a number means that no potency is given here. Active and inactive are the calls of the source. Unless noted, the call rests on the fitted dose curve; in most records, active means well fitted curve in the direction sought with a large enough effect in the repeat runs; inconclusive means weak or mixed curves; inactive means no such curve, though single readings can be large; an effect the other way counts as inactive or inconclusive.

Columns and labels:
[1] = qHTS assay for small molecule agonists of the p53 signaling pathway (AID 651631; calls by dose curve; further: nearly all actives have a fitted effect of over 15% in size)
Outline: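 HCT-116 cells carrying a stable p53 response element–beta-lactamase reporter were plated, rested 5 h at 37 °C, then exposed to compound in DMSO for 16 h at 37 °C; reporter activity was read as FRET substrate fluorescence after 2 h at room temperature.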

[2] = qHTS assay for small molecules that induce genotoxicity in human embryonic kidney cells expressing luciferase-tagged ATAD5 (AID 651632); further: nearly all actives have a fitted effect of over 15% in size
Outline: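 Genotoxicity read-out via ATAD5-luciferase: HEK293T cells, 16 hr compound incubation at 37C, Amplite detection.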

[3] = qHTS assay for small molecule agonists of the p53 signaling pathway - cell viability (AID 651633; calls by dose curve; further: series mostly up to about 83 µM; nearly all actives have a fitted effect of over 30% in size)
Outline: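 Viability counter-read: CellTiter-Glo luminescence (30 min, room temperature) in the same p53RE-bla plates. These plates had been exposed to compounds for 16 h at 37 C.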

[4] = qHTS assay for small molecule disruptors of the mitochondrial membrane potential - cell viability (AID 720634; calls by dose curve;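 further: human HepG2 liver cancer cells; series mostly up to about 83 µM; nearly all actives have a fitted effect of over 20% in size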)
Outline: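 Human hepatoma HepG2 cells were treated for 1 hr with test chemicals, then given m-MPI dye and CellTiter-Glo. Cell viability reflects luminescence proportional to cellular ATP.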

[5] = qHTS assay for small molecule disruptors of the mitochondrial membrane potential (AID 720635); further: potency means the concentration at half of the fitted maximal effect
Outline: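 Mitochondrial membrane potential tracked with Mito-MPS dye, red aggregates (ex 540/em 590 nm) against green monomers (ex 490/em 535 nm). Compound treatment 1 hr at 37C, dye 30 min in HepG2.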

[6] = qHTS assay to test for compound auto fluorescence at 590 nm (red) in HepG2 cells (AID 720674)
Outline: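 We screened compounds on adherent HepG2 cells, incubating them for an hour at 37 C in 5% CO2 before reading emission at 590 nm under 540 nm excitation; values reflect equivalence to Rose Bengal sodium fluorescence.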

[7] = qHTS assay to test for compound auto fluorescence at 535 nm (green) in HepG2 cells (AID 720675)
[8] = qHTS assay to test for compound auto fluorescence at 460 nm (blue) in HEK293 cells (AID 720678)
Outline: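 After cell attachment (4-5 hr, 37C), compounds were pinned onto HEK293 monolayers in 10% dialyzed FBS medium. The blue channel (405/460 nm) was read following overnight culture. Equivalency was calculated against triamterene.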

[9] = qHTS assay to test for compound auto fluorescence at 590 nm (red) in HEK293 cells (AID 720679)
Outline: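 Plates of HEK293 cells (10% dialyzed FBS) are treated with 23 nL compound or DMSO vehicle after a 4-5 hr attachment period, incubated overnight at 37C, and read for red fluorescence at 540/590nm.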

[10] = qHTS assay to test for compound auto fluorescence at 535 nm (green) in HEK293 cells (AID 720680)
[11] = qHTS assay to test for compound auto fluorescence at 460 nm (blue) in HEK293 cell free culture (AID 720681)
Outline: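 Blue fluorescence (Ex 405/Em 460 nm, triamterene-equivalent) was read immediately after pin transfer of compound or DMSO into medium (DMEM, 10% FBS) without cells.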

[12] = qHTS assay to test for compound auto fluorescence at 535 nm (green) in HEK293 cell free culture (AID 720682)
Outline: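 Read-out: 485/535 nm fluorescence intensity, calibrated against fluorescein. Medium only (DMEM + 10% FBS, no cells); test compound or DMSO vehicle added by pintool before plate reading.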

[13] = qHTS assay to test for compound auto fluorescence at 590 nm (red) in HEK293 cell free culture (AID 720683)
Outline: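 Red-channel autofluorescence of compounds in culture medium (DMEM, 10% FBS), no cells, measured at 540/590 nm. Rose Bengal sodium is the reference fluorophore for equivalence.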

[14] = qHTS assay to test for compound auto fluorescence at 590 nm (red) in HepG2 cell free culture (AID 720684)
Outline: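 Steps: dispense MEM/10% FBS medium, no cells; pin compound or DMSO vehicle; read red channel, Ex/Em 540/590 nm. Output given as Rose Bengal sodium equivalents.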

[15] = qHTS assay to test for compound auto fluorescence at 460 nm (blue) in HepG2 cell free culture (AID 720685)
Outline: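 Compound (23 nL) or DMSO pinned into cell-free MEM with 10% FBS; blue fluorescence read at 405/460 nm excitation/emission, expressed as auto-fluorescence equivalency to triamterene.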

[16] = qHTS assay to test for compound auto fluorescence at 535 nm (green) in HepG2 cell free culture (AID 720686)
[17] = qHTS assay to test for compound auto fluorescence at 460 nm (blue) in HepG2 cells (AID 720687)
Outline: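 Blue-channel autofluorescence (Ex/Em 405/460 nm, triamterene-equivalent) was measured after 1 hr compound exposure at 37 C, 5% CO2. Cells were HepG2, plated overnight at 37 C in MEM plus 10% FBS.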

[18] = target: Glucocorticoid receptor (Homo sapiens) (UniProt P04150); test: qHTS assay to identify small molecule agonists of the glucocorticoid receptor (GR) signaling pathway (AID 720691; active means well fitted activation curve with a large enough effect in the signal ratio in the repeat runs, not every such curve was filed as active; the % refers to the signal ratio)
Glucocorticoid receptor (Homo sapiens), sequence (P04150 whole entry, looked up): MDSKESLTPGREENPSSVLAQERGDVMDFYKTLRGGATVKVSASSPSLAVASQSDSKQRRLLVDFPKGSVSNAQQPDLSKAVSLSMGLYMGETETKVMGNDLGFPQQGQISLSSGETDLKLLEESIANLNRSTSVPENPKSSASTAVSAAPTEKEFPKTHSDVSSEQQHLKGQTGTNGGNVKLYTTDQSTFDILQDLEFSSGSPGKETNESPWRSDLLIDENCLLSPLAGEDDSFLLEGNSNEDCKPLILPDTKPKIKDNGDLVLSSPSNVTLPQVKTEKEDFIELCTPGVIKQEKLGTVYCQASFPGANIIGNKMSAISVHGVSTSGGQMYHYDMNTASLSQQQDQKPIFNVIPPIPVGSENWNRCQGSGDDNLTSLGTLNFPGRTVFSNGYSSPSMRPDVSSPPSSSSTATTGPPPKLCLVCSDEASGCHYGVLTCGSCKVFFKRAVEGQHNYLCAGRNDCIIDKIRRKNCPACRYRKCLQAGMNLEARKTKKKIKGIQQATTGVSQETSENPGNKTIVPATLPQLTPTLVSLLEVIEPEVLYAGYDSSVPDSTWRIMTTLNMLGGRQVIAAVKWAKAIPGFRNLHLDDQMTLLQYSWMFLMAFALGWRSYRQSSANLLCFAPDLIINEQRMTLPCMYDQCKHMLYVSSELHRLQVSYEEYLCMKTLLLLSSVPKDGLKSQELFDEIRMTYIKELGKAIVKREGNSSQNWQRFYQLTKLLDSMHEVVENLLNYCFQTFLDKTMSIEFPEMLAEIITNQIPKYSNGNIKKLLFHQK
Outline: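 Beta-lactamase reporter activity, read as fluorescence intensity, was measured in GR-bla HeLa cells exposed to compounds for 18 h at 37 C and then loaded with LiveBLAzer B/G FRET substrate for 2 h at room temperature.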

[19] = target: Glucocorticoid receptor (Homo sapiens) (UniProt P04150); test: qHTS assay to identify small molecule antagonists of the glucocorticoid receptor (GR) signaling pathway (AID 720692; active means well fitted inhibition curve with a large enough effect in the signal ratio in the repeat runs, not every such curve was filed as active; the % refers to the signal ratio)
Outline: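 Fluorescence from cleaved LiveBLAzer B/G FRET substrate reports GRE-driven beta-lactamase in HeLa cells; compounds are tested against 5 nM dexamethasone (final) over 18 h at 37 C, substrate incubation 2 h at room temperature.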

[20] = qHTS assay for small molecules that induce genotoxicity in human embryonic kidney cells expressing luciferase-tagged ATAD5 - cell viability (AID 651634; calls by dose curve; further: nearly all actives have a fitted effect of over 25% in size)
Outline: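 Live-cell protease activity (CellTiter-Fluor, fluorescence) indicates viability. HEK293T cells with luciferase-tagged ATAD5; 15.5 hr compound treatment at 37C.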

| SMILES | Potency [1] | Potency [2] | Potency [3] | Potency [4] | Potency [5] | outcome [6] | outcome [7] | outcome [8] | outcome [9] | outcome [10] | outcome [11] | outcome [12] | outcome [13] | outcome [14] | outcome [15] | outcome [16] | outcome [17] | outcome [18] | Potency [19] | Potency [20] |
| --- | --- | --- | --- | --- | --- | --- | --- | --- | --- | --- | --- | --- | --- | --- | --- | --- | --- | --- | --- | --- |
| CCCN(CC1CC1)c1c([N+](=O)[O-])cc(C(F)(F)F)cc1[N+](=O)[O-] | inactive | inactive | inactive | inactive | 30.6 µM (active) | inactive | inactive | inactive | inactive | inactive | inactive | inactive | inactive | inactive | inactive | inactive | inactive | inactive | inactive |  |
| Brc1ccccc1 | inactive | inactive | inactive | inactive | inactive | inactive | inactive | inactive | inactive | inactive |  | inactive |  | inactive | inactive |  | inactive | inactive | inactive |  |
| BrCCCCBr | inactive | inactive |  | inactive |  | inactive | inactive | inactive |  | inactive | inactive | inactive | inactive | inactive | inactive | inactive | inactive | inactive | inactive | inactive |
| CC(C)(Cl)[N+](=O)[O-] | inactive | inactive | inactive | inactive |  | inactive | inactive |  | inactive | inactive | inactive | inactive | inactive | inactive | inactive | inactive | inactive | inactive | inactive |  |
| C=CC(=O)OC | inactive |  |  | inactive |  | inactive | inactive | inactive | inactive | inactive | inactive | inactive | inactive | inactive | inactive | inactive | inactive |  |  | inactive |
| COP(=S)(OC)Oc1ccc([N+](=O)[O-])cc1Cl | inactive | inactive | inactive |  | 24.3 µM (active) | inactive | inactive | inactive | inactive | inactive | inactive | inactive | inactive | inactive | inactive | inactive | inactive | inactive | inactive |  |
| COC(=O)c1cncn1C(C)c1ccccc1 (stereo not drawn) | inactive | inactive |  | inactive |  | inactive | inactive | inactive | inactive | inactive | inactive | inactive | inactive | inactive | inactive | inactive | inactive |  |  |  |
| COc1cc(Cl)c(OC)cc1Cl | inactive | inactive |  | inactive |  | inactive | inactive | inactive | inactive | inactive |  | inactive | inactive | inactive | inactive | inactive | inactive | inactive | inactive | inactive |
| CCCCOC(=O)c1ccccc1C(=O)OCc1ccccc1 | inactive | inactive | inactive | inactive |  | inactive | inactive | inactive | inactive | inactive | inactive | inactive |  | inactive | inactive | inactive | inactive | inactive | inactive |  |
| CC(=O)CCC(C)=O | inactive | inactive |  | inactive |  | inactive | inactive | inactive |  | inactive | inactive | inactive | inactive | inactive | inactive | inactive | inactive | inactive | inactive | inactive |
| CCCCCCCCOC(=O)c1ccc(C(=O)OCCCCCCCC)c(C(=O)OCCCCCCCC)c1 | inactive | inactive |  | inactive |  | inactive | inactive | inactive | inactive | inactive | inactive | inactive |  | inactive | inactive |  | inactive | inactive | inactive |  |
| CC(=O)C(C)(C)C | inactive | inactive |  | inactive |  | inactive | inactive | inactive | inactive | inactive |  | inactive | inactive | inactive | inactive | inactive | inactive | inactive | inactive | inactive |
| Nc1nc(N)nc(N)n1 | inactive | inactive |  | inactive |  | inactive | inactive | inactive | inactive | inactive | inactive | inactive | inactive | inactive | inactive | inactive | inactive | inactive | inactive | inactive |
